Experimental findings from PubChem BioAssay (NCI) are described below.

Compounds without any hit were thinned out: in the full panel of roughly 83,000, 20% have a hit.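 The test compound was applied at a single concentration to cells in 96-well plates for 48 hours, and percent growth was recorded.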 Unmarked numbers belong to inactive results. Active and inactive are the calls of the source. How the source made its calls: active means growth percent below 10; inactive means the rest.

Holding throughout (assay): NCI-60 one-dose screen, 48 h (100 = growth as untreated, 0 = no growth, -100 = all killed)
Common to all, as to conditions: 10 µM unless noted

Test [1] has as its system HCT-15 colon.
The test system of test [2] is HT29 colon.
Test [3] concerns SNB-75 CNS.
Test [4] has as its system SNB-19 CNS.
Test [5] concerns U251 CNS.
Test [6] concerns PC-3 prostate.
For test [7], the system named is SK-MEL-5 melanoma.
For test [8], the system named is UACC-62 melanoma.
In test [9] the test system is LOX IMVI melanoma.
Test [10] has as its system SK-MEL-28 melanoma.

`COc1ccc(CC(C#N)c2ccc(Cl)cc2)cc1` (centres undefined): the growth in test [1] was 60.6%; in test [2], 55.3%; in [3] it was 75.9%; in [4], 82.1%; in test [5], 77.6%; in test [6], 85.9%. For the same molecule, the growth is 76.8% in test [7], 69.6% in [8], 79.3% in test [9] and 91.5% in test [10].
In the case of `CC(C)C1=NOC(=O)C1=Cc1cn(-c2ccccc2)nc1-c1ccccc1`, the growth in test [1] was 77.4%; in [2], 49.2%; in [3], 72.5%; in test [4] it was 74.8%; in test [5], 53%; in test [6] it was 67.9%. Also, the growth in [7] is 91.6%; in test [8], 76.1%; in test [9], 18%; in test [10] it was 95.1%.
In the case of `COc1ccc(-c2cc(-c3ccc(Cl)cc3)nc(NCCCCNc3ccnc4cc(Cl)ccc34)n2)cc1`, the growth in test [1] was 0.532% (active); in [2] it was 4.81% (active); in [3], 99.5%; in test [4], 95.5%; in test [5] it was 70.9%; in [6], 54.8%. The growth in [7] is 26.8%; in test [8], 84.8%; in [9] it was -78.3% (active); in test [10], -7.9% (active).
As to `CCOC(=O)c1c[nH]n2c(=S)ncnc12`, the growth in test [1] is 102%; in [2], 100%; in test [3] it was 90.7%; in [4], 96.1%; in [5] it was 102%; in test [6], 117%. In addition, the growth in test [7] was 105%; in test [8], 97.5%; in test [9], 96.4%; in test [10], 108%.
Regarding `CCOC(=O)c1cc(C(=O)c2ccc(OC)c(OC)c2)n2ccc(-c3ccccn3)cc12`, the growth was 83% in test [1]; 76.4% in [2]; 24.1% in test [3]; 67.8% in test [4]; 21.7% in test [5]; 87% in test [6]. In addition, the growth in test [7] is 37.1%; in [8], 83.5%; in test [9] it was 84.7%; in test [10], 71%.
Turning to `CC1(C)CC[C@]2(C(=O)OC(=O)[C@]34CCC(C)(C)C[C@@H]3C3=CC[C@@H]5[C@@]6(C)CCC(=O)C(C)(C)[C@@H]6CC[C@@]5(C)[C@]3(C)CC4)CC[C@]3(C)C(=CC[C@@H]4[C@@]5(C)CCC(=O)C(C)(C)[C@@H]5CC[C@]43C)[C@H]2C1`, the growth was 73.6% [100 µM] in [1]; 44.8% [100 µM] in test [2]; 15.8% [100 µM] in test [3]; 62.8% [100 µM] in test [4]; 64.6% [100 µM] in test [5]; 36.6% [100 µM] in [6]. Further, the growth was 25% [100 µM] in [7], 49.9% [100 µM] in test [8], 64.6% [100 µM] in test [9] and 81.7% [100 µM] in test [10].
Consider `O=c1cc(-c2ccccc2)oc2c(O)c(O)ccc12`, for which the growth was 38% in test [1]; 77.4% in test [2]; 73.7% in test [3]; 58% in test [4]; 43.1% in test [5]; 67.4% in test [6]. In addition, the growth is 53.6% in [7], 72.7% in test [8], 53.9% in [9] and 81% in test [10].
Take `O=C(COc1cccc(/C=C2\Oc3ccccc3C2=O)c1)c1ccc([N+](=O)[O-])cc1`: the growth was 94.2% in test [1]; 108% in [2]; 81.7% in test [3]; 91.3% in test [4]; 93.6% in test [5]; 86.6% in test [6]. Further, the growth in [7] is 99%; in test [8], 72.2%; in [9], 88.6%; in [10] it was 135%.
Turning to `C1=C[C@H]2O[C@@H]1c1ccc3[nH]ccc3c12`, the growth is 78.8% in test [1]; 87.7% in [2]; 83.4% in test [3]; 96.8% in [4]; 103% in [5]; 98% in [6]. Further, the growth in test [7] was 90.4%; in test [8] it was 78.8%; in [9] it was 100%; in test [10] it was 94%.
For the molecule `O=[N+]([O-])c1cccc(/C=C/c2ccc3ccccc3n2)c1`, the growth in test [1] is 82.5%; in [2], 76.5%; in test [3], 7.41% (active); in test [4], 64.1%; in [5], 72.2%; in [6], 77.8%. The growth is 82% in [7], 82.9% in [8], 70.5% in test [9] and 87.3% in test [10].
For the molecule `CCCCN(CC)CC(CC)Nc1cc(OC)cc2cccnc12` (centres undefined), the growth in test [1] was 97.2%; in [2] it was 103%; in test [3], 100%; in test [4], 110%; in test [5], 101%; in test [6] it was 96.5%. Moreover, the growth in [7] was 99.9%; in test [8] it was 106%; in test [9], 114%; in test [10], 121%.
Regarding `COc1ccc(C(=O)/C=C/c2ccccn2)c(O)c1`, the growth was 39.7% in test [1]; 72.2% in [2]; 78.1% in [3]; 73.1% in [4]; 87.5% in test [5]; 95.5% in test [6]. Besides, the growth is 95% in test [7], 90.8% in test [8], -54.9% (active) in test [9] and 90.7% in [10].
For the molecule `Cc1ccc(-c2cc(-c3ccc(C)cc3)nc(N3CCN(CCNc4ccnc5cc(Cl)ccc45)CC3)n2)cc1`, the growth in test [1] was 42.1%; in test [2], 11.9%; in test [3] it was -21.1% (active); in test [4], 38.7%; in test [5], 35.7%; in test [6], 44.6%. The growth was 38.5% in test [7], 12.2% in test [8], 6.97% (active) in test [9] and 14.6% in [10].
In the case of `COc1cc(C(=O)/C=C/c2c(-c3ccc(F)cc3)nc3sccn23)cc(OC)c1OC`, the growth in [1] was 27.8%; in [2], 5.08% (active); in test [3], 32.3%; in test [4], 10%; in [5], 5.59% (active); in [6] it was 19.9%. The growth in [7] is -50.5% (active); in test [8], 23.3%; in [9], 15.6%; in [10], 52.2%.
Turning to `CC(=O)O.CC(=O)O.O.[Fe]`, the growth was 111% in test [1]; 98.7% in test [2]; 114% in test [3]; 98.2% in [4]; 107% in test [5]; 93.4% in [6]. Further, the growth is 107% in test [7], 93.7% in test [8], 100% in test [9] and 112% in test [10].
Consider `O=[N+]([O-])c1ccc(O)c(-c2nc3ccccc3s2)c1`, for which the growth is 89% in test [1]; 96.6% in test [2]; 86.9% in test [3]; 64.1% in test [4]; 71.6% in [5]; 70.6% in test [6]. For the same molecule, the growth in test [7] is 25.3%; in [8], 41.3%; in test [9], 61%; in test [10] it was 64.3%.
Consider `CCCCCCNC(=O)Nc1ncnc2c1ncn2-c1ccccc1`, for which the growth in [1] was 95.2%; in [2], 99.4%; in test [3] it was 72.7%; in test [4], 94.2%; in [5] it was 94.8%; in [6] it was 89.4%. Moreover, the growth was 98.3% in test [7], 97.6% in test [8], 102% in test [9] and 104% in [10].
As to `O=C(Nc1ccc(Oc2ccc(F)cc2)c(Cl)c1)c1cccnn1`, the growth in test [1] is 77.6%; in [2], 76.7%; in test [3] it was 87.8%; in [4], 66.2%; in test [5] it was 62.9%; in test [6], 64.4%. In addition, the growth in test [7] was 30.7%; in test [8] it was 62.5%; in test [9], 72.8%; in test [10] it was 90.9%.
Turning to `Oc1ccc(N=Nc2nccs2)c(O)c1`, the growth is 28.6% in test [1]; 51.5% in test [2]; 92.7% in test [3]; 90.8% in test [4]; 41.1% in test [5]; 55.2% in test [6]. Also, the growth in [7] is 87.9%; in [8], 44.3%; in test [9] it was 40%; in [10], 118%.
Turning to `C#C[C@]1(O)CC[C@H]2[C@@H]3CC=C4c5nc(Nc6ccccc6[N+](=O)[O-])sc5CC[C@]4(C)[C@H]3CC[C@@]21C`, the growth in [1] was 35.3%; in [2], 55.7%; in [3] it was 17.9%; in test [4], 76.6%; in test [5], 39.7%; in test [6] it was 41.8%. The growth is 60.6% in [7], 67.8% in test [8], 73.1% in test [9] and 62.1% in test [10].
With `CCOC(=O)c1nn(C2CCCCO2)c2ccc(NC(=O)CN3CCOCC3)cc12` (centres undefined), the growth in test [1] was 106%; in test [2] it was 116%; in test [3] it was 80.7%; in test [4] it was 98.8%; in test [5], 97.9%; in test [6], 107%. Moreover, the growth in [7] is 102%; in [8], 102%; in test [9], 98.2%; in [10] it was 109%.
For the molecule `CC(C)(C)c1cc(C(=O)Nc2ccccc2C(=O)NCCN)cc(C(C)(C)C)c1`, the growth is -56.7% (active) in test [1]; -41.3% (active) in test [2]; 66.5% in test [3]; -46.1% (active) in test [4]; -57.3% (active) in [5]; 4.8% (active) in [6]. Further, the growth in test [7] is 46%; in test [8], -58.3% (active); in test [9], -98.5% (active); in test [10] it was -84% (active).
In the case of `c1cc2ccc1CNCCN1CCNCc3ccc(cc3)Oc3ccc(cc3)CNCCN(CCNCc3ccc(cc3)O2)CCNCc2ccc(cc2)Oc2ccc(cc2)CNCC1`, the growth in test [1] was 95.4%; in test [2], -74.7% (active); in test [3] it was -73.1% (active); in [4], -91.2% (active); in test [5] it was -99.7% (active); in test [6], -85.5% (active). The growth is 66.1% in test [7], -76% (active) in [8], -94.1% (active) in [9] and 14.7% in test [10].
As to `CCOC(=O)C(=Cc1ccccc1[N+](=O)[O-])C(=O)OCC`, the growth in test [1] is 5.68% (active); in test [2], 11.4%; in test [3], -7.8% (active); in [4] it was 59.6%; in [5], 23.4%; in test [6] it was 47%. Further, the growth in [7] is 20.4%; in test [8], 32.3%; in test [9], -18.5% (active); in test [10], 33.7%.
`CC(C)OC(=O)Nc1cc(F)c(F)cc1F`: the growth is 98.1% in test [1]; 99.3% in test [2]; 96.3% in test [3]; 102% in test [4]; 99.3% in test [5]; 99.8% in test [6]. For the same molecule, the growth in test [7] was 102%; in test [8], 96.6%; in [10], 96%.
With `CCc1cccc(Cl)c1`, the growth is 105% in [1]; 92.8% in [2]; 91% in [3]; 104% in [4]; 105% in test [5]; 88.2% in [6]. For the same molecule, the growth in test [7] is 103%; in test [8], 101%; in test [9], 103%; in test [10] it was 106%.
